# PubChem BioAssay (NCI)
# About 83,000 compounds went through this panel and 20% of them were active in at least one assay; those are over-represented in the sample as a whole.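 Plates (96-well) were seeded with cells, treated with compound at one concentration, and incubated for 48 hours before percent growth was determined.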 Values without a mark were called inactive. Calls of active or inactive are those of the source. The calls were made as follows: active = growth percent below 10; inactive = the rest.
# Test system: MDA-MB-468 breast
# Test: NCI-60 one-dose screen, 48 h (100 = growth as untreated, 0 = no growth, -100 = all killed)
# Details: 10 µM unless noted
row,SMILES,growth
1,O=C(Cc1ccc(/C=C/C(=O)c2ncc[nH]2)cc1)Nc1ccc(S(F)(F)(F)(F)F)cc1,52.7%
2,CS(=O)(=O)c1c(Nc2ccccc2)n[nH]c1N,110%
3,CCCc1cc2c(cc1CN(Cc1cc3c(cc1CCC)OCO3)C(=N)OCC)OCO2,60.8%
4,CO/N=C(/C(=O)NC1C(=O)N2C(C(=O)O)=C(COC(N)=O)CSC12)c1ccco1 (stereo not drawn),109%
5,Cc1cc(=O)oc2cc(OCCCOc3ccc(/C=C/C(=O)Nc4ccc(Br)cc4)cc3)ccc12,75.9%
6,C=C(C)[C@@H]1CC[C@]2(C(=O)OCCCC[P+](c3ccccc3)(c3ccccc3)c3ccccc3)CC[C@]3(C)[C@H](CC[C@@H]4[C@@]5(C)CC[C@H](OC(=O)C(Cl)Cl)C(C)(C)[C@@H]5CC[C@]43C)[C@@H]12,-61.7% (active)
7,Cc1c[n+](Cc2ccc3ccccc3c2)cn1Cc1ccc2ccccc2c1,-22.6% (active)
8,Nc1nc(N)c(NC(=O)CNc2ccc(C(=O)O)cc2)c(N)n1,98.6%
9,O=C(O)c1ccc(-n2c(=O)n(-c3cccc(C(F)(F)F)c3)c(=O)c3cc(-c4ccc(F)cc4F)ccc32)cc1,-4.52% (active)
10,ClC1c2ccccc2CCc2ccccc21,111%
11,COc1cc2nc(-c3ccc(Cl)cc3)cc(OCCCN3CCCCC3)c2cc1OC,47.7%
12,COc1cc(/C=C/C(=O)/C=C/c2cc(OC)c3c(c2OC)OCO3)c(OC)c2c1OCO2,23.1%
13,CC(C)(C)OC(=O)CN1CCc2c(sc3ncnc(N4CCN(c5ccc(F)cc5)CC4)c23)C1,92.3%
